The results in this text go back to PubChem BioAssay (NCATS).

SMILES strings stand for the structures. Where “and” joins values, the source holds several entries; their conditions need not be identical. Equal values may be shown once. Results filed as inconclusive are left out. The source holds several records for some structures; these can differ, active in one and inactive in another. Calls of active or inactive are those of the source. The call rests on the fitted dose curve; in most records, active means well fitted curve in the direction sought with a large enough effect; inconclusive means small, poorly fitted or top-dose-only effect, or another doubt; inactive means no such curve, though single readings can be large; an effect the other way counts as inactive or inconclusive.

In assay [1] the test system is NIH3T3. The assay is described as follows: Cytotoxic Profiling of Annotated Libraries Using Quantitative High-Throughput Screening (AID 1296008). Further: nearly all actives have a fitted effect of over 60% in size. The settings on record: Five cell lines viability, CellTiter-Glo ATP luminescence, 48-72 h; max response: stronger effect = lower value. A digest of the protocol: (§1)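 Cytotoxicity was measured as CellTiter-Glo ATP luminescence, read after 10 min at room temperature. Compound treatment of the cells lasted 48 or 72 hr at 37 degrees Celsius in a qHTS format.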

The subject of another assay is MCC-13. The assay is described as follows: qHTS assay to identify novel small-molecules to repurpose for Merkel cell carcinoma treatment (AID 1296009). Further: nearly all actives have a fitted effect of over 60% in size. The settings on record: MCC and control cell lines, CellTiter-Glo viability, 72 h; series mostly up to 46 µM. The gist of the method: (§2)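 After compound transfer in DMSO, plates were kept 72 hr at 37 degree celsius. Luminescent ATP signal from CellTiter-Glo served as viability measure, normalized against DMSO and no-cell controls.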

For another assay, the system named is MCC-26. The assay is described as above. The settings on record: MCC and control cell lines, CellTiter-Glo viability, 72 h; series mostly up to 46 µM. A digest of the protocol: as §2
The subject of the next assay is MKL-1. Described as above. The settings on record: MCC and control cell lines, CellTiter-Glo viability, 72 h; series mostly up to 46 µM. The gist of the method:
as §2

Another assay deals with MKL-2. The description is as above. The settings on record: MCC and control cell lines, CellTiter-Glo viability, 72 h; series mostly up to 46 µM. A digest of the protocol:
as §2

Assay [2] relates to NIH3T3. The assay is described as above. The settings on record: MCC and control cell lines, CellTiter-Glo viability, 72 h; at 44.8 µM (top of the series) unless noted. The gist of the method: as §2
The test system of the next assay is UISO. The assay is described as above. The settings on record: MCC and control cell lines, CellTiter-Glo viability, 72 h; series mostly up to 46 µM. A digest of the protocol: as §2
The next assay has as its system WaGa. The assay is described as above. The settings on record: MCC and control cell lines, CellTiter-Glo viability, 72 h; series mostly up to 46 µM. The gist of the method:
as §2

The next assay relates to C33A. In words: Primary qHTS to identify gynecologic anti-cancer compounds using libraries of approved drugs and bioactive compounds (AID 1345084). Further: nearly all actives have a fitted effect of over 55% in size. The settings on record: Gynecologic cancer cell panel viability, ATPlite luminescence, 48 h; series mostly up to 57.5 µM. A digest of the protocol: (§3)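 In this quantitative HTS, cell killing is estimated from loss of ATP-dependent luciferase light. Cells see five compound concentrations over a 48 h exposure.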

The next assay has as its system CAOV3. The assay is described as above. The settings on record: Gynecologic cancer cell panel viability, ATPlite luminescence, 48 h; series mostly up to 57.5 µM. The gist of the method:
as §3

The subject of a further assay is CASKI. Described as above. The settings on record: Gynecologic cancer cell panel viability, ATPlite luminescence, 48 h; series mostly up to 57.5 µM. A digest of the protocol:
as §3

The test system of another assay is Es-2. The description is as above. The settings on record: Gynecologic cancer cell panel viability, ATPlite luminescence, 48 h; series mostly up to 57.5 µM. A digest of the protocol: as §3
For another assay, the system named is HeLa. The assay is described as above. The settings on record: Gynecologic cancer cell panel viability, ATPlite luminescence, 48 h; series mostly up to 57.5 µM. The gist of the method: as §3
Assay [3] relates to Hek293T. Described as above. The settings on record: Gynecologic cancer cell panel viability, ATPlite luminescence, 48 h, control line for the selectivity index; series mostly up to 57.5 µM. The gist of the method:
as §3

The next assay concerns JEG-3. Described as above. The settings on record: Gynecologic cancer cell panel viability, ATPlite luminescence, 48 h; series mostly up to 57.5 µM. A digest of the protocol: as §3
Another assay concerns OV90. The assay is described as above. The settings on record: Gynecologic cancer cell panel viability, ATPlite luminescence, 48 h; series mostly up to 57.5 µM. A digest of the protocol:
as §3

Assay [4] relates to HEK293T. In words: qHTS assay to identify novel small-molecules to repurpose for Merkel cell carcinoma treatment (AID 1296009). Further: nearly all actives have a fitted effect of over 60% in size. The settings on record: MCC and control cell lines, CellTiter-Glo viability, 72 h; at 44.8 µM (top of the series) unless noted. A digest of the protocol: as §2
The next assay concerns KB-3-1. The assay is described as follows: Cytotoxic Profiling of Annotated Libraries Using Quantitative High-Throughput Screening (AID 1296008). Further: nearly all actives have a fitted effect of over 60% in size. The settings on record: Five cell lines viability, CellTiter-Glo ATP luminescence, 48-72 h; max response: stronger effect = lower value. The gist of the method:
as §1
On the % scale 0 is the no-effect control and ±100 the full control effect; potency means the concentration at half of the fitted maximal effect.

Regarding `CC(C)(C)NCC(O)COc1ccccc1OCC1CCCO1` (configuration not stated), the call in the assay with NIH3T3 [1] and in the assay with NIH3T3 [2] was inactive. Further, the Potency result in the assay with MCC-13, with MCC-26, with MKL-1, in the assay on MKL-2, in the assay with UISO and with WaGa was “inactive” each time. Also, the Potency entry in the assay with C33A, with CAOV3, in the assay on CASKI, with Es-2, in the assay with HeLa and in the assay with Hek293T [3] was “inactive” throughout. The Potency result with JEG-3 and in the assay with OV90 was “inactive” in each case.

`CNC(=O)c1cnn(-c2nc(N)c3ncn([C@@H]4O[C@H](CO)[C@@H](O)[C@H]4O)c3n2)c1`: the max response in the assay on NIH3T3 [1] is -3.79% (inactive). Moreover, in the assay with HEK293T [4], the call was inactive. The Potency entry with MCC-13, in the assay with MCC-26, with MKL-1, in the assay with MKL-2, with UISO and with WaGa was “inactive” each time. For the same molecule, the Potency entry with C33A, with CAOV3, in the assay with CASKI, in the assay with Es-2, with HeLa and in the assay with Hek293T [3] was “inactive” throughout. For the same molecule, the Potency result with JEG-3 and in the assay with OV90 was “inactive” throughout.

For `CN1[C@@H]2CC[C@H]1CC(NC(=O)n1c(=O)[nH]c3ccccc31)C2` (some centres not stated), the values for the max response in the assay on KB-3-1 and in the assay on NIH3T3 [1] were -6.43% (inactive) and 1.08% (inactive), respectively. For the same molecule, the Potency entry with MCC-13, in the assay with MCC-26, in the assay on MKL-1, in the assay with MKL-2, in the assay with UISO and in the assay with WaGa was “inactive” throughout. Besides, the Potency entry in the assay on C33A, in the assay with CAOV3, with CASKI, in the assay on Es-2, with HeLa and in the assay with Hek293T [3] was “inactive” in each case. The Potency result with JEG-3 was “inactive”.

Consider `Nc1ncnc2c1ncn2Cc1c(F)cccc1Cl`, for which the result in the assay with NIH3T3 [1], in the assay with HEK293T [4] and in the assay on NIH3T3 [2] was inactive. The Potency result in the assay with MCC-13, in the assay with MCC-26, in the assay on MKL-1, with MKL-2, with UISO and in the assay on WaGa was “inactive” in each case. Moreover, the Potency result in the assay on C33A, with CASKI, with Es-2, in the assay with HeLa, in the assay on Hek293T [3] and with JEG-3 was “inactive” throughout. In the assay with OV90, the Potency entry is “inactive”.

With `OC1(c2ccc(Cl)c(C(F)(F)F)c2)CCN(CCCC(c2ccc(F)cc2)c2ccc(F)cc2)CC1`, the Potency in the assay with KB-3-1 is 23.1 µM (active); in the assay with MCC-13, 18.8 µM (active); in the assay on MKL-1 it was 7.5 µM (active); in the assay with MKL-2 it was 5.31 µM (active); with UISO it was 10.6 µM (active); with WaGa it was 15 µM (active). Moreover, the Potency with Es-2 is 25.1 µM (active) and inactive; in the assay on HeLa, 25.1 µM (active) and inactive; in the assay with OV90, 25.1 µM (active) and 31.6 µM (active).

Turning to `OCc1c[nH]c2ccccc12`, in the assay on KB-3-1, the max response was -7.74% (inactive). For the same molecule, the Potency result in the assay with MCC-13 and with MCC-26 was “inactive” throughout. The Potency was 24.3 µM (active) in the assay on MKL-2, 10.9 µM (active) in the assay with UISO and 35.5 µM (active) with C33A.

With `CCN(CC)CCN`, the max response in the assay with NIH3T3 [1] is -0.486% (inactive). Also, the Potency entry in the assay with MCC-13, with MCC-26, in the assay on MKL-1, in the assay on MKL-2, with UISO and with WaGa was “inactive” throughout. Besides, the Potency result with C33A, in the assay with CAOV3, in the assay with CASKI, in the assay on Es-2, in the assay with HeLa and with Hek293T [3] was “inactive” in each case. Also, in the assay with JEG-3, the Potency result was “inactive”.
